According to PubChem BioAssay AID602179 (National Center for Advancing Translational Sciences (NCATS), 2012):
The whole screen tested about 390,000 compounds, of which about 360 (0.092%) were called active. This excerpt belongs to a sample that is enriched for actives. A number with no mark means an inactive call. Calls follow the shape of the dose curve; as a rule, active = well fitted inhibition curve with a large enough effect; inconclusive = small, poorly fitted or top-dose-only effect; inactive = no such curve, though single readings can be large or run the other way.

Biological target: Isocitrate dehydrogenase [NADP] cytoplasmic (Homo sapiens) (UniProt O75874)
Sequence (O75874 whole entry R132H, change not shown): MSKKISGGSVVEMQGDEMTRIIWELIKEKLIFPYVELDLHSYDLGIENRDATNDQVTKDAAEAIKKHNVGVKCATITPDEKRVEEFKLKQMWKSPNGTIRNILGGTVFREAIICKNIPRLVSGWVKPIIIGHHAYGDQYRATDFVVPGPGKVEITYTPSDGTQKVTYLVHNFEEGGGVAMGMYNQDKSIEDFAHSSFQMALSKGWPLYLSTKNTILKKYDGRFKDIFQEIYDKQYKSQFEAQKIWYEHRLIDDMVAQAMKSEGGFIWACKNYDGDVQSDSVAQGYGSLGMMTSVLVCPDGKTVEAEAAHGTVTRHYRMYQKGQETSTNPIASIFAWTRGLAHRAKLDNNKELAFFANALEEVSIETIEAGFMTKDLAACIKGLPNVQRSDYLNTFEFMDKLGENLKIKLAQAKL
Assay: qHTS for Inhibitors of mutant isocitrate dehydrogenase 1 (IDH1): qHTS; also: nearly all actives have a fitted effect of over 65% in size
Conditions: IDH1-R132H enzyme, NADPH consumption, diaphorase/resazurin fluorescence; series mostly up to 76.6 µM; activity change, negative = inhibition: at the top concentration
How it was run: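 IDH1-R132H (0.5 ug/mL dispensed) in pH 7.5 Tris buffer was preincubated 30 min with compound, then given a substrate mix of 0.016 mM NADPH and 2 mM alpha-KG for 80 min at room temperature; remaining NADPH was read by diaphorase/resazurin fluorescence.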
% is scaled to controls: 0 for no effect and ±100 for the full control effect; potency is read from the fitted curve at half-maximal effect.

SMILES | activity change, negative = inhibition | Potency
Cc1ccc(C)c(NC(=O)C2CCCN(S(=O)(=O)c3cn(C)cn3)C2)c1 (centres undefined) | -0.0051% | 
COc1ccc(-c2nnc(SCC(=O)Nc3ccccc3C)o2)cc1OC | -3.15% | 
O=C(CN1C(=O)CCn2nc(-c3ccccc3)cc21)NCc1ccccc1 | 8.18% | 
COc1ccc(OC)c(NC(=O)CSC2=Nc3ccccc3C3=NC(CC(=O)NCCc4ccccc4)C(=O)N23)c1 (centres undefined) | -6.25% | 
O=C(CN1CCSc2ccccc21)N1CCN(c2ccccc2)CC1 | 9.76% | 
COc1ccc(-c2nc(Cn3c(=O)cc(C)c4c(C)nn(-c5ccccc5)c43)c(C)o2)cc1OC | 14.5% | 
COc1cc2ccccc2cc1C(=O)Nc1cccc(-c2nc3ccccc3o2)c1 | -0.407% | 
Cc1ccc(N2CC(C(=O)Nc3ccc(N(C)C)cc3)CC2=O)cc1Cl (centres undefined) | -6.08% | 
CCCCOc1ccc(CN2C(=O)C(=O)c3cc(Br)cc(C)c32)cc1OC |  | 28.2 µM (active)
Cc1cccc(OCCCC(=O)Nc2sc3c(c2C(N)=O)CCC(C)C3)c1 (centres undefined) | 15.6% | 
Cc1ccc(OCC(=O)OCc2cc(=O)n3nc(C4CC4)sc3n2)cc1C | 1.02% | 
CCOc1cccc(C(=O)Nc2nnc(S(=O)(=O)N(C)c3ccc(C)cc3)s2)c1 | 0% | 
CSc1ccc(C2c3c(oc4ccccc4c3=O)C(=O)N2CCCN2CCOCC2)cc1 (centres undefined) | -26.3% | 
CCc1ccc(C2C(C(=O)Nc3ccccc3)=C(C)Nc3c(C(=O)Nc4ccc(C)cc4)cnn32)cc1 (centres undefined) | -18.3% | 
O=C(COc1ccccc1Cl)Nc1ccc2nc(SCC(=O)N3CCCC3)sc2c1 | -3.02% | 
COc1ccc(Cn2ccn(Cc3cccc(OC)c3)c(=O)c2=O)cc1 | -4.83% | 
COc1ccc(N2C(=O)CSC23C(=O)N(Cc2cccc(F)c2)c2ccccc23)cc1Cl (centres undefined) | -7.21% | 
CN(C)c1ccc(C(CNS(=O)(=O)c2cc(F)ccc2F)N2CCOCC2)cc1 (centres undefined) | 0% | 
COc1ccc2c(C)c(CCC(=O)NCc3ccc(OC)c(OC)c3)c(=O)oc2c1 | 9.73% | 
COc1cccc(NC(=O)C(=O)NCC(c2ccc3c(c2)OCO3)N2CCN(C)CC2)c1 (centres undefined) | 4.3% | 
CCOc1ccc(Nc2nc3c(S(=O)(=O)c4cccc(Cl)c4)nnn3c3ccsc23)cc1 | 11.3% | 
COc1ccc(-c2nc(CN3CCC(C(=O)NCCN(CC(C)C)CC(C)C)CC3)c(C)o2)cc1OC | -5.21% | 
CCOC(=O)c1ccc(NC(=O)Cn2c(=O)n(-c3ccc(C)cc3)c(=O)c3c2cnn3C)cc1 | 0% | 

SMILES | activity change, negative = inhibition | Potency
Cc1ccc(CCNC(=O)c2ccc(CNS(=O)(=O)c3ccc(C)cc3)cc2)cc1 | 11.2% | 
COc1ccc(CNC(=O)CSc2nc3ccccc3nc2Cc2ccccc2)cc1 | 10.4% | 
CCCCn1c(CNC(=O)C23CC4CC(CC(C4)C2)C3)nnc1SCC(=O)Nc1ccc(C)cc1 | -2.28% | 
COCCNC(=O)c1ccc2c(c1)N(Cc1cccc(Cl)c1)C(=O)c1ccccc1S2(=O)=O | -14.2% | 
CCCN(CCC)C(=O)Cn1c(=O)n(-c2ccc(Cl)cc2)c(=O)c2c3c(sc21)CCCCC3 | 3.66% | 
CCOc1ccc(NC(=O)C(=O)NCCc2csc3nc(-c4ccccc4F)nn23)cc1 | -15.9% | 
O=C(Nc1c(-c2ccc(F)cc2)nc2ccccn12)c1cccc(F)c1 | -3.61% | 
COc1ccc(CNC(=O)CCc2c(C)nn(-c3ccc(N4CCCC4)nn3)c2C)cc1 | -5.82% | 
O=C(NC1CC(=O)N(c2ccc(F)cc2)C1)C1CCCCC1 (centres undefined) | 2.04% | 
CCOC(=O)c1c(C)n(S(=O)(=O)c2ccc(C)cc2C)c2ccc(NS(=O)(=O)c3ccc(C)cc3C)cc12 | -0.772% | 
COc1cc(OC)c(NC(=O)c2cc(S(=O)(=O)N3CCCC3)cn2C)cc1Cl | -0.894% | 
CCOc1ccc(N(CC)S(=O)(=O)N2CCCC(C(=O)NCc3ccc(SC)cc3)C2)cc1 (centres undefined) | -6.03% | 
Cc1cc(N2CCN(c3cccc(C(F)(F)F)c3)CC2)n2nc(-c3ccccc3)nc2n1 | -9.04% | 
COc1ccccc1Nc1c2c(nc3ccc(NC(=O)/C=C/c4cc(OC)c(OC)c(OC)c4)cc13)CCCC2 | 1.05% | 
O=C(Nc1ccccc1Br)c1cc(CN2CCCC2)on1 | 18.6% | 
COc1cc(C(=O)NCCc2csc3nc(-c4ccccc4C)nn23)cc(OC)c1OC | -17.5% | 
CCOc1ccc(S(=O)(=O)N(CC(=O)NCCSCc2ccc(C)cc2)c2ccccc2)cc1 | 8.13% | 
Cc1ccccc1Nc1nn2c(=O)c3ccc(C(=O)NCCc4ccc(Cl)cc4)cc3nc2s1 | 2.65% | 
Cc1ccc(CNC(=O)CSc2c(C)cnc3c2c(=O)n(C)c(=O)n3C)cc1 | -5.79% | 
CCOC(=O)c1ccc(N2C(=O)c3n[nH]c(C)c3C2c2ccc(O)c(OC)c2)cc1 (centres undefined) | 8.11% | 
CCOc1ccc(NC(=O)c2cn(C3CCCCC3)c(=O)c3c2c2ccccc2n3C)cc1 | -10.2% | 
CCCN1C(=O)C(Cc2nc3ccccc3c(=O)n2-c2ccccc2)c2cc(C)ccc21 (centres undefined) | -1.15% | 
CCCCOc1ccc(Cn2c(=O)oc3ccc(C)cc32)cc1OC | 0.174% | 

SMILES | activity change, negative = inhibition | Potency
CCOc1ccc(NC(=O)c2c(NCc3cccc(OC)c3OC)sc3c2CCC3)cc1 | -16.2% | 
N#Cc1ccc(-c2cccs2)nc1SCc1ccc(Br)cc1 | -10.1% | 
COC(=O)c1cc(S(=O)(=O)N2CCN(c3cc(Cl)ccc3C)CC2)c[nH]1 | -12.5% | 
COc1ccccc1Nc1nc(N)nc(N)c1S(=O)(=O)c1ccccc1 | 8.86% | 
Cc1c(Cl)cccc1-c1ccc(CNCCCSc2nnnn2C)o1 | 0% | 
COc1ccc(CCNC(=O)CCc2c(C)nc3c(c(C)nn3-c3ccc(C)c(C)c3)c2C)c(OC)c1OC | -2.76% | 
Cc1nn(-c2nc(-c3ccccc3)cc(C(F)(F)F)n2)c(C)c1Cl | -2.85% | 
CCCn1c2ccccc2c2cnn(CC(=O)N(CC)c3cc(C)ccc3C)c(=O)c21 | -8.48% | 
Cc1ccc2c(c1)N(C(=O)Nc1ccc(Br)cc1F)CCO2 | 26.6% | 
CSc1ccc(CCNC(=O)c2ccc3c(c2)nc2n3CCOC2)cc1 | 17.1% | 
O=C(CSc1oc(-c2ccco2)nc1S(=O)(=O)c1ccccc1)c1ccc(Cl)cc1 | 8.02% | 
CCOc1cccc(CNC(=O)c2ccc(N3CCCC3)c(NC(=O)Nc3ccccc3CC)c2)c1 | -22.9% | 
Cc1ccccc1CCNC(=O)C1CCN(c2nc3ccccc3nc2C(F)(F)F)CC1 | 4.43% | 
Cc1cc(Cl)ccc1NC(=O)Cc1ccc(NC(=O)N2CCCCc3ccccc32)cc1 | -7.17% | 
O=C(CN1c2ccccc2S(=O)(=O)c2ccccc21)Nc1cccc(C(F)(F)F)c1 | -11.9% | 
O=C(CCc1cn(Cc2ccc(F)cc2)c2ccccc12)NC1CCCCC1 | -2.83% | 
O=C(CCc1nc(CN2CCN(S(=O)(=O)c3ccc(F)cc3)CC2)no1)N1CCCCC1 | 1.03% | 
O=C1Cc2cc(S(=O)(=O)Nc3ccc(OC(F)(F)F)cc3)cc3c2N1CCC3 | 9.9% | 
CCOc1ccc(Nc2oc(/C=C/c3ccc(F)cc3)nc2C#N)cc1 | 0% | 
COc1cc2c(-c3ccc4c(c3)OCO4)c(-c3ccsc3)oc(=O)c2cc1OC |  | 10 µM (active)
Cc1ccc(-c2ccc(CCC(=O)O)n2-c2ccc(C(N)=O)cc2)cc1 | -7.5% | 
CCOC(=O)c1ccc(NC(=O)Cn2c(=O)cc(C)c3c(C)nn(-c4cccc(F)c4)c32)cc1 | 2.76% | 
COc1ccc(CN2C(=O)CC(Cc3ccc(C)cc3)C2=O)cc1OC (centres undefined) | 0.852% | 

SMILES | activity change, negative = inhibition | Potency
CCOC(=O)c1c(C)[nH]c(C)c1S(=O)(=O)N1CCCC(C(=O)NCc2ccccc2Cl)C1 (centres undefined) | -13.9% | 
Cc1ccc(C(=O)NCCSc2c(C)[nH]c3ccccc23)cc1C | 15% | 
O=c1cc(CSc2ncn[nH]2)[nH]c2ccc(F)cc12 | 11.8% | 
O=C(C1COc2ccccc2O1)N(Cc1cccnc1)c1nc2c(F)cc(F)cc2s1 (centres undefined) | 0% | 
COc1ccc(Cl)cc1N(C)C(=O)c1cc2c(=O)oc3ccc(C)cc3c2s1 | 9.62% | 
CC(C)NC(=O)c1nn(-c2ccccc2F)nc1CO | -6.1% | 
Cc1ccc(CNC(=O)CSc2c3c(nc4cc(Cl)ccc24)CCCC3)cc1 | 12.5% | 
CN(C)c1cccc(C(=O)Nc2nc3ccc(S(=O)(=O)NC(C)(C)C)cc3s2)c1 | -9.07% | 
Cc1c(NC(=O)Cc2ccccc2)cccc1-c1nc2cccnc2s1 | 0% | 
CCCCN(CC)CCCNC(=O)c1nn(C)c2c1CSc1ccccc1-2 | -11.4% | 
Oc1ccc(-c2nc3ccc(Cl)cn3c2Nc2ccc3c(c2)OCO3)cc1 | -2.86% | 
Cn1c(COc2ccc(Cl)cc2)nc2ccccc2c1=O |  | 52.1 µM (active)
CCOc1ccc(-c2n[nH]c3c2C(c2ccccc2OC)N(c2ccc(Br)cc2)C3=O)cc1 (centres undefined) | -10.1% | 
Cc1ccc(O)c(NC(=O)c2cc(-c3ccc(F)cc3)no2)c1 | 0% | 
CN(C(=O)CSc1nc2ccccc2n1Cc1ccccc1C#N)c1ccccc1 | -6.83% | 
Cc1ccc(-n2ncc3c(N4CCC(C(N)=O)CC4)ncnc32)cc1 | -7.51% | 
O=C(CN1C(=O)COc2ccc(S(=O)(=O)N3CCCCCC3)cc21)N1CCN(c2cccc(C(F)(F)F)c2)CC1 | 0.874% | 
CCN(CC)C(=O)CSc1nc2ccsc2c(=O)n1Cc1ccccc1Cl | 8.23% | 
COc1cccc(-c2nc(CS(=O)(=O)CC(=O)N3CCN(c4cc(C)ccc4C)CC3)c(C)o2)c1 | -8.51% | 
CCCc1nn2c(=O)cc(COC(=O)c3ccc(NC(=O)C(C)Oc4ccccc4)cc3)nc2s1 (centres undefined) | -1.97% | 
